Test [1] can be described thus: qHTS assay to identify small molecule inhibitors of chordoma cells - UCH-1 (AID 1259355). Further: nearly all actives have a fitted effect of over 55% in size. Further: potency means the concentration at half of the fitted maximal effect. As to conditions: UCH-1 chordoma viability, CellTiter-Glo, 48 h, combination; series mostly up to 46.1 µM. A digest of the protocol: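 Luminescent ATP read-out (CellTiter-Glo, 30min at room temperature) measured viability of UCH-1 cells exposed for 48hr to test drugs at 15 concentrations, co-dosed with a five-agent combination of auranofin, camptothecin, doxorubicin, rubitecan and topotecan.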
(In qHTS, concentration-response curves come from the screen itself.)

A short description of test [2]: qHTS assay to identify small molecule inhibitors of chordoma cells - UCH-2 (AID 1259356). Further: potency means the concentration at half of the fitted maximal effect. As to conditions: UCH-2 chordoma viability, CellTiter-Glo ATP luminescence, 48 h; series mostly up to 46.1 µM.
Test [3] is described as follows: P-glycoprotein substrates identified in KB-8-5-11 adenocarcinoma cell line, qHTS therapeutic library screen (AID 1346987). Further: nearly all actives have a fitted effect of over 65% in size. Further: potency means the concentration at half of the fitted maximal effect. As to conditions: KB-8-5-11 (P-gp overexpressing) viability, CellTiter-Glo, 72 h; series mostly up to 44.5 µM. A digest of the protocol: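 Steps: plate 500 KB-8-5-11 cells/well in DMEM + 10% FCS (colchicine removed); pin compounds in dose-response; incubate 72 h, 37 degree C, 5% CO2; add CellTiter-Glo, 5 min; read luminescence.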

A short description of test [4]: NS1 protein of Zika virus - qHTS assay to identify small molecule inhibitors in human HEK 293 cells (AID 1347053). Further: nearly all actives have a fitted effect of over 55% in size. As to conditions: HEK293 ZIKV MR766 infection, NS1 TR-FRET, 24 h; series mostly up to 46.1 µM. In outline:
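Following 20 h seeding, HEK 293 cells took compound, then 1 h later ZIKV MR766 (MOI = 0.5). Incubation ran 24 h at 37 C before TR-FRET detection of NS1; a drop in signal indicates inhibition.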

Test [5] is described as follows: Natriuretic polypeptide receptor (hNpr1) antagonism - Pilot counterscreen GloSensor control cell line (AID 1347045; calls by dose curve). As to conditions: HEK293 cGMP GloSensor cells, SNP-stimulated luminescence, 20 min; series mostly up to 38.3 µM. In outline:
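Luminescence was read before and 20 min after adding 50 uM SNP, which stimulates soluble guanylyl cyclase. The HEK293 cells expressing the GloSensor cGMP sensor had been preloaded with 2% reagent for 2 h and treated with compound.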
In general terms: A counterscreen serves to expose hits that act by an unwanted route or on another target.

For test [6], the target named is Atrial natriuretic peptide receptor 1 (Homo sapiens) (UniProt P16066). Briefly: Natriuretic polypeptide receptor (hNpr1) antagonism - Pilot screen (AID 1347049; calls by dose curve;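 further: agonist-evoked cGMP luminescence read 20 min after hNppA addition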; further: potency means the concentration at half of the fitted maximal effect). As to conditions: hNpr1 cells, antagonist mode cGMP read-out; series mostly up to 57.5 µM. In outline:
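HEK293 cells co-expressing hNpr1 and the GloSensor pGS-40F cGMP luciferase sensor were preloaded with 2% GloSensor reagent for 2 h. Compounds were added for 30 min at room temperature, then cells were stimulated with 0.1 nM hNppA for 20 min before luminescence readout.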

For test [7], the target named is Atrial natriuretic peptide receptor 2 (Homo sapiens) (UniProt P20594). Briefly: Natriuretic polypeptide receptor (hNpr2) antagonism - Pilot subtype selectivity assay (AID 1347050; calls by dose curve; further: potency means the concentration at half of the fitted maximal effect). As to conditions: NPR2-expressing cells, cGMP antagonist-mode read-out; series mostly up to 38.3 µM. A digest of the protocol: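 cGMP-sensor HEK293/hNpr2 cells; 2% GloSensor reagent 2 h RT; compounds 30 min; baseline luminescence read; 1 nM hNppC agonist 20 min RT; final luminescence read by CCD camera. Antagonism = reduced post-agonist signal.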

For test [8], the target named is T1, Tyrosine-protein phosphatase non-receptor type substrate 1 (Homo sapiens) + Leukocyte surface antigen CD47 (Homo sapiens) (UniProt P78324+Q08722). Nature of the test: CD47-SIRPalpha protein protein interaction - LANCE assay qHTS validation (AID 1347057; active means well fitted curve in the direction sought with a large enough effect in the signal ratio, with a control signal flat, not every such curve was filed as active; the % refers to the signal ratio). As to conditions: Recombinant CD47-His / biotin-SIRPalpha, TR-FRET ratio; series mostly up to 38.3 µM. In outline:
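First, His-tagged CD47 and Eu-labelled anti-His antibody met the compound for 30 min; next, site-specifically biotinylated SIRPalpha was added for 30 min; finally streptavidin-APC was added before reading the TR-FRET ratio.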

The target of test [9] is T1, Tyrosine-protein phosphatase non-receptor type substrate 1 (Homo sapiens) + Leukocyte surface antigen CD47 (Homo sapiens). Nature of the test: CD47-SIRPalpha protein protein interaction - HTRF assay qHTS validation (AID 1347058; active means well fitted curve in the direction sought with a large enough effect in the signal ratio, not every such curve was filed as active; the % refers to the signal ratio). As to conditions: TR-FRET HTRF CD47-His / biotin-SIRPalpha binding, ratio 665/615; series mostly up to 38.3 µM. A digest of the protocol:
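TR-FRET read (Ch1/Ch2 ratio) of soluble extracellular CD47 and Avi-biotinylated SIRPalpha domains in PBS pH 7.4 with 0.05% IGEPAL; 7-point compound titration. Sequential 30 min room-temperature steps; non-biotinylated SIRPalpha as control inhibitor.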

Test [10] has the same target. Briefly: CD47-SIRPalpha protein protein interaction - Alpha assay qHTS validation (AID 1347059).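 Further: bead proximity luminescence from CD47 binding SIRPalpha after compound preincubation with SIRPalpha.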 Further: potency means the concentration at half of the fitted maximal effect. As to conditions: AlphaScreen CD47-His/biotin-SIRPalpha binding, LOPAC; series mostly up to 38.3 µM. A digest of the protocol:
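Soluble extracellular domains: Avi-tag biotinylated SIRPalpha (25 nM) preincubated 30 min RT with compound, then 6His-CD47 (12.5 nM) 30 min; Ni-NTA acceptor and streptavidin donor beads (10 ug/mL) 30 min, AlphaScreen read. PBS pH 7.4, 0.05% IGEPAL.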

Test [11] is described as follows: Identifying Small Molecule Inhibitors of Pancreatic Cancer Stem Cells (Panc1, Spheroid) (AID 1259359).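 Further: potency means the concentration at half of the fitted maximal effect; compound exposure lasted 48 h before reading.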 As to conditions: Panc1 spheroid cancer stem cell viability. In outline:
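Cytotoxicity read by CellTiter-Glo luminescence after 48 h compound exposure at 37C; percent activity scaled between DMSO-treated cells and cell-free wells. Spheroid formats used cells pre-formed 14 days in stem cell media on hydrogel.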

The nature of test [12]: Identifying Small Molecule Inhibitors of Pancreatic Cancer Stem Cells (SN12C, Spheroid) (AID 1259360). Further: potency means the concentration at half of the fitted maximal effect. As to conditions: Potency: SN12C spheroid viability; series mostly up to 46.1 µM. A digest of the protocol:
(§1)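 Pre-formed 14-day tumor spheroids or adherent cells dosed and incubated 48 h, 37C, 5% CO2. Viability assessed by CellTiter-Glo.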

Test [13] can be described thus: Identifying Small Molecule Inhibitors of Pancreatic Cancer Stem Cells (A278, Adherent) (AID 1259361). Further: nearly all actives have a fitted effect of over 35% in size. As to conditions: series mostly up to 46.1 µM. A digest of the protocol:
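Luminescent ATP readout (CellTiter-Glo) quantifies surviving cells after a 48 h drug incubation. Normalization uses DMSO wells as no inhibition and media-only wells as full inhibition; bortezomib served as positive control.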

The nature of test [14]: Identifying Small Molecule Inhibitors of Pancreatic Cancer Stem Cells (A2780, Spheroid) (AID 1259357).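 Further: potency means the concentration at half of the fitted maximal effect; compound exposure lasted 48 h before the ATP luminescence read.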 As to conditions: Potency: A2780 spheroid viability; series mostly up to 46.1 µM. In outline:
as §1

SMILES strings stand for the structures. Records with an inconclusive call do not appear. Active and inactive are the calls of the source. Unless noted, the call rests on the fitted dose curve; in most records, active means well fitted curve in the direction sought with a large enough effect; inconclusive means small, poorly fitted or top-dose-only effect, or another doubt; inactive means no such curve, though single readings can be large; an effect the other way counts as inactive or inconclusive.

Atrial natriuretic peptide receptor 1 (Homo sapiens), sequence (P16066 whole entry, looked up): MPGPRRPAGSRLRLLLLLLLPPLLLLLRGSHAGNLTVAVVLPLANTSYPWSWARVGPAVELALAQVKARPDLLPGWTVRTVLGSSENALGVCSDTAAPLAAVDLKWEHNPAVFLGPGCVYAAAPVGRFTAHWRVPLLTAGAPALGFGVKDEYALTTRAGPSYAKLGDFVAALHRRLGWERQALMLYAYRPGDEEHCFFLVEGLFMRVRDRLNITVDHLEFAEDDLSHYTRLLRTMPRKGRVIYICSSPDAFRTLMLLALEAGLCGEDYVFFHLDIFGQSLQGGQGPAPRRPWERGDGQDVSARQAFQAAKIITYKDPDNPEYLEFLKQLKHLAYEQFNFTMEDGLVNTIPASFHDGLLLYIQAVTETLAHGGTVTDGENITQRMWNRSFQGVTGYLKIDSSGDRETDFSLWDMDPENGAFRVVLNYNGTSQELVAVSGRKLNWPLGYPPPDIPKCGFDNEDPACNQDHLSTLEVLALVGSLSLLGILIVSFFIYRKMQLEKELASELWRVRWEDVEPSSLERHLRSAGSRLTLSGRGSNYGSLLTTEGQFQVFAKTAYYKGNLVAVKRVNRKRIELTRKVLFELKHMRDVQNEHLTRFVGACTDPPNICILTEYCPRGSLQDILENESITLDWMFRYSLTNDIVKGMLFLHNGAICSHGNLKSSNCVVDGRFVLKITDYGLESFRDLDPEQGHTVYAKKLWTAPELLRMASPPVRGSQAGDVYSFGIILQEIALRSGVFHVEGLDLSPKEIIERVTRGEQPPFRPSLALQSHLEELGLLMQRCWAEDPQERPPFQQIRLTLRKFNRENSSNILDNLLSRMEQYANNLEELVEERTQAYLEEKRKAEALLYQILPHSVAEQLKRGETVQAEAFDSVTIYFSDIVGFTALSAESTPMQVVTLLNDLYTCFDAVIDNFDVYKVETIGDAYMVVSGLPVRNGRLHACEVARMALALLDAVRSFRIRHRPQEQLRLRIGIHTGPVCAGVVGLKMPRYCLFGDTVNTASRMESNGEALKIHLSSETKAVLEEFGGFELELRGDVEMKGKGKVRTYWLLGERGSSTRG
Atrial natriuretic peptide receptor 2 (Homo sapiens), sequence (P20594 whole entry, looked up): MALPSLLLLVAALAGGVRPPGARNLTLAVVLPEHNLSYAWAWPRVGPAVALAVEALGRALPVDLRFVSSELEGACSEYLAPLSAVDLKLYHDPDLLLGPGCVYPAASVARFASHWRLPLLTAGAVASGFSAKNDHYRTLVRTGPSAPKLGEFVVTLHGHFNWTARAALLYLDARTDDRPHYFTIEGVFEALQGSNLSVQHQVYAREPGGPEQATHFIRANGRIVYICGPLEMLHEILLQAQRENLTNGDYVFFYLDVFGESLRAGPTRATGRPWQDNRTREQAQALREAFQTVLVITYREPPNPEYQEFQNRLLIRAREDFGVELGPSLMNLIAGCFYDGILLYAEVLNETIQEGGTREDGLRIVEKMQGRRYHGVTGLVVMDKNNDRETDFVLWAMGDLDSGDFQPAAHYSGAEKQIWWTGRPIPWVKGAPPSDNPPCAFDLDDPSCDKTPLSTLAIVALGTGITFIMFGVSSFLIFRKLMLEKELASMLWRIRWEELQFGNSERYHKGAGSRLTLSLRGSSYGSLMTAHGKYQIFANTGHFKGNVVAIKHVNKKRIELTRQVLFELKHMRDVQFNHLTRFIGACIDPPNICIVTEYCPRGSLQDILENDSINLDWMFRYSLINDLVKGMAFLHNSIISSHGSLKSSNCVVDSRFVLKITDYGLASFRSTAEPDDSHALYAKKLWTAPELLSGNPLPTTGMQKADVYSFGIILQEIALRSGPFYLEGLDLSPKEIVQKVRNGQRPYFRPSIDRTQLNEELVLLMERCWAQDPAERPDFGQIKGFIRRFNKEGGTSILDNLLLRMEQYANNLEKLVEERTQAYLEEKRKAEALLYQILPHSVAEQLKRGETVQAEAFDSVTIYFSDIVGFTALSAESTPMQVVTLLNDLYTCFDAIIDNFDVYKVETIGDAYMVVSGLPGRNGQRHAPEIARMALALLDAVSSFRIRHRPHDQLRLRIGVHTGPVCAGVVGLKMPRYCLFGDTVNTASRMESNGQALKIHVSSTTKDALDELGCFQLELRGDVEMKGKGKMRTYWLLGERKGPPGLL
T1 sequence (P78324 whole entry, looked up): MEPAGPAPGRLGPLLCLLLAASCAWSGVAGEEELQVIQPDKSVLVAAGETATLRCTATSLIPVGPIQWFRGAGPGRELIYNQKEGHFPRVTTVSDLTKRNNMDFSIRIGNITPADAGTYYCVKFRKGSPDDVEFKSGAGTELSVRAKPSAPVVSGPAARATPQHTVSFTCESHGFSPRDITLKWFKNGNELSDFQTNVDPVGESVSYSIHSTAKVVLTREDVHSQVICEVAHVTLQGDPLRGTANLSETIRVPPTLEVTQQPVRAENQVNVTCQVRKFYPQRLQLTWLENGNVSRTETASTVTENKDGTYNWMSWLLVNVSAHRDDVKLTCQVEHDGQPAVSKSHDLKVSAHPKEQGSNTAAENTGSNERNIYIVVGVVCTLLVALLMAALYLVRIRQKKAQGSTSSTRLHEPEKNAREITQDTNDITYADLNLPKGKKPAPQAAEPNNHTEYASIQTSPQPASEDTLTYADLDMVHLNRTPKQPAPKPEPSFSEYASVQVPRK
T1 sequence (Q08722 whole entry, looked up): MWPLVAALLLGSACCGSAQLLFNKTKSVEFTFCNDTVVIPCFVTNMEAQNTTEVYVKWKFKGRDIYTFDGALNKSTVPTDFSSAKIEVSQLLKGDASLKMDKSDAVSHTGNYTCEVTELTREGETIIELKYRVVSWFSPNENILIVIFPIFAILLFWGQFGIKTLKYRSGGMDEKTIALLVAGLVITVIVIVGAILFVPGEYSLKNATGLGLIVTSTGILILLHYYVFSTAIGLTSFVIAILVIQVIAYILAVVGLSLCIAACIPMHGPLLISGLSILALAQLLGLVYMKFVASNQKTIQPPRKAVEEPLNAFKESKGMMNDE

Take `Cc1cc(O)ccc1Cl`: the Potency entry in test [1], in test [2], in [3] and in test [4] was “inactive” throughout.
Consider `CC[N+]1(CCOC(=O)C(O)(c2ccccc2)c2ccccc2)CCCCC1`, for which the Potency result in test [1], in [2], in [3] and in test [4] was “inactive” throughout.
As for `OCCCBr`, the Potency result in test [3] is “inactive”.
As to `O=C(O)C(Cl)Cl`, the Potency entry in test [1], in [2], in test [3] and in test [4] was “inactive” each time.
Take `CCCN1CCC[C@H](c2cccc(O)c2)C1`: the Potency entry in [1], in [2], in [3], in test [5], in [6] and in test [7] was “inactive” in each case. In addition, the Potency result in test [4] and in [10] was “inactive” each time. Also, the outcome in test [8] and in [9] was inactive.
In the case of `C1CCC(NC2CCCCC2)CC1`, the Potency entry in test [2], in test [3] and in [4] was “inactive” throughout.
Take `C[N+](C)(C)CC(=O)O`: the Potency result in test [1], in test [2], in [3], in test [4] and in test [10] was “inactive” throughout. Besides, the result in [8] and in test [9] was inactive.
With `CN1C2CCC1CC(OC(=O)c1cc(Cl)cc(Cl)c1)C2` (stereo not given), the Potency entry in test [1], in test [5], in test [6], in test [7], in [4] and in test [10] was “inactive” throughout. Further, the outcome in test [8] and in test [9] was inactive.
As to `CC(C)NC(C)Cc1ccc(I)cc1` (stereo not given), the Potency entry in test [1], in test [2], in test [5], in [7], in test [4] and in test [10] was “inactive” throughout. Further, the outcome in test [8] and in test [9] was inactive.
Take `O=C1C(I)=CC(=C(c2cc(I)c(O)c(I)c2)c2ccccc2C(=O)O)C=C1I`: the Potency entry in [1], in test [2], in test [3] and in test [4] was “inactive” each time.
Turning to `C[C@]12N[C@H](Cc3ccccc31)c1ccccc12`, the Potency result in test [1], in test [2], in [6], in test [7] and in [4] was “inactive” in each case. The result in [8] and in test [9] was inactive.
On to `CCCCCCCCCC(CC)c1ccc(S(=O)(=O)O)cc1` (stereo not given), for which the Potency result in test [1], in test [2], in test [3] and in [4] was “inactive” throughout.
Regarding `COC(C)(C)CCCC(C)C/C=C/C(C)=C/C(=O)OC(C)C` (stereo not given), the Potency entry in test [1], in test [2] and in [4] was “inactive” throughout.
As to `O=C(O)COc1ccccc1`, the Potency result in test [1], in [2], in [3] and in [4] was “inactive” in each case.
`C[C@]12CCC(=O)C(O)=C1CC[C@@H]1[C@H]3CCC(=O)[C@@]3(C)CC[C@@H]12`: the Potency entry in test [1], in test [2], in test [3] and in test [4] was “inactive” in each case.
Consider `c1ccc(C2(c3ccccc3)CC2C2=NCCN2)cc1` (stereo not given), for which the Potency entry in test [1], in [2], in test [3], in test [6] and in test [4] was “inactive” each time.
Take `NC(=O)CN1CC(O)CC1=O` (stereo not given): the Potency entry in [1], in test [2], in test [3], in [7], in test [4] and in test [10] was “inactive” each time. Moreover, the result in [8] and in test [9] was inactive.
As to `CC(=O)[O][Hg][c]1ccccc1`, the values for the Potency in [1], in test [2] and in [3] were 7.08 µM (active), 2.59 µM (active) and 259 nM (active), respectively.
In the case of `CN[C@@H](C)[C@H](O)c1ccccc1`, the Potency entry in test [1], in test [2], in test [3] and in [4] was “inactive” each time.
`C=CC(=O)NCNC(=O)C=C`: the Potency result in test [3] was “inactive”.
Take `CCCCCCCCCCCCCCCC[N+](C)(C)C`: the Potency entry in test [2] is “inactive”.
As for `CC(C)[C@]12O[C@H]1[C@@H]1O[C@]13[C@]1(O[C@H]1C[C@H]1C4=C(CC[C@@]13C)C(=O)OC4)[C@@H]2O`, the Potency is 23.5 nM (active) in test [11], 11.8 nM (active) in test [12] and 20.6 nM (active) in test [3]. In addition, the IC50 (viability decrease) in test [13] is 6.6 nM (active).
As to `Cc1ccc(Cl)c(O)c1`, the Potency entry in test [1], in [2], in test [3] and in test [4] was “inactive” throughout.
Turning to `O=C(O)c1cc(Oc2ccc(C(F)(F)F)cc2Cl)ccc1[N+](=O)[O-]`, the Potency result in [3] is “inactive”.
Turning to `O=[N+]([O-])/N=C1\NCCN1Cc1ccc(Cl)nc1`, the Potency entry in test [2], in [3] and in test [4] was “inactive” throughout.
`CCCCc1ccc(C(=O)O)nc1`: the Potency result in test [1], in [2], in [5], in test [6], in test [7] and in [4] was “inactive” each time. Besides, the outcome in [8] and in [9] was inactive. The Potency in test [10] was 16.5 µM (active).
With `COC(=O)c1cncn1C(C)c1ccccc1` (stereo not given), the Potency entry in test [1], in test [2], in [3] and in [4] was “inactive” each time.
As to `Nc1c(Cl)c(Cl)c(Cl)c(Cl)c1Cl`, the Potency entry in test [3] was “inactive”.
On to `O=[N+]([O-])c1ccc([As](=O)(O)O)cc1`, for which the Potency entry in test [1], in test [2], in test [3] and in test [4] was “inactive” in each case.
Turning to `CC(Cc1ccc(O)cc1)NCC(O)c1cc(O)cc(O)c1` (stereo not given), the Potency result in test [1], in test [2], in test [3], in test [5], in test [6] and in [7] was “inactive” throughout. For the same compound, the Potency result in test [4] and in [10] was “inactive” throughout. Moreover, the result in [8] was inactive.
Turning to `S=C(SSC(=S)N1CCCCC1)N1CCCCC1`, the Potency result in test [3] was “inactive”.
On the same count and under the same terms, the result for `Nc1ccc(N=Nc2ccccc2)cc1` reads “inactive”; that for `O=C(O)CCCOc1ccc(Cl)cc1Cl`, “inactive”.
Turning to `CC1CC(C)C(=O)C(C(O)CC2CC(=O)NC(=O)C2)C1` (stereo not given), the Potency in [14] is 3.82 µM (active); in [11] it was 2410 nM (active); in test [12], 1710 nM (active).
As to `CN[C@@H]1C[C@@H](c2ccc(Cl)c(Cl)c2)c2ccccc21`, the Potency result in [1], in test [2] and in test [10] was “inactive” in each case. In addition, the figures for the Potency in [6] and in [7] were 757 nM (active) and 18.5 µM (active), respectively. The result in [8] and in [9] was inactive.
Turning to `CCOCCOC(C)=O`, the Potency entry in test [3] and in test [4] was “inactive” each time.
Consider `C=C1C[C@H]2[C@H]3CCC(=O)[C@@]3(C)CC[C@@H]2[C@@]2(C)C=CC(=O)C=C12`, for which the Potency result in test [3] and in test [4] was “inactive” in each case.
With `CC(C)NCC(O)c1ccc([N+](=O)[O-])cc1` (stereo not given), the Potency entry in test [3] and in test [4] was “inactive” in each case.
